Test results as given in PubChem BioAssay (NCATS).
Inconclusive results are not listed. Entries that show only a call come without a potency. Active and inactive are the calls of the source. Calls come from the whole dose curve; as a rule, active = well fitted curve in the direction sought with a large enough effect; inconclusive = small, poorly fitted or top-dose-only effect, or another doubt; inactive = no such curve, though single readings can be large; an effect the other way counts as inactive or inconclusive.

Legend:
[1] = qHTS assay to identify small molecule inhibitors of chordoma cells - UCH-1 (AID 1259355); conditions: UCH-1 chordoma viability, CellTiter-Glo, 48 h, combination, with auranofin plus four topoisomerase inhibitors; series mostly up to 46.1 µM; note: nearly all actives have a fitted effect of over 55% in size; note: potency is the fitted concentration of half-maximal effect
Outline: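 Cells (800/well) were seeded and left overnight at 37 C, 5% CO2, then treated with drugs at 15 concentrations plus a combination mix of auranofin, camptothecin, doxorubicin, rubitecan and topotecan. Viability after 48hr was read by CellTiter-Glo luminescence.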

[2] = qHTS assay to identify small molecule inhibitors of chordoma cells - UCH-2 (AID 1259356); conditions: UCH-2 chordoma viability, CellTiter-Glo ATP luminescence, 48 h; series mostly up to 46.1 µM; note: potency is the fitted concentration of half-maximal effect
[3] = P-glycoprotein substrates identified in KB-8-5-11 adenocarcinoma cell line, qHTS therapeutic library screen (AID 1346987); conditions: KB-8-5-11 (P-gp overexpressing) viability, CellTiter-Glo, 72 h; series mostly up to 44.5 µM; note: nearly all actives have a fitted effect of over 65% in size; note: potency is the fitted concentration of half-maximal effect
Outline: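 KB-8-5-11, a colchicine-selected P-gp-overexpressing KB-3-1 subline, was grown without colchicine for the assay. Cells were seeded at 500 cells/well, dosed in concentration-response and incubated 72 h at 37 degree C, 5% CO2. Viability was read by CellTiter-Glo luminescence.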

[4] = P-glycoprotein substrates identified in KB-3-1 adenocarcinoma cell line, qHTS therapeutic library screen (AID 1346986); conditions: KB-3-1 parental cells viability, CellTiter-Glo, 72 h; series mostly up to 44.5 µM; note: nearly all actives have a fitted effect of over 60% in size
Outline: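 KB-3-1 parental and colchicine-selected P-gp-overexpressing KB-8-5-11 cells (colchicine omitted during assay), 500 cells/well, dosed in dose-response for 72 h at 37 °C; CellTiter-Glo luminescence. Cytotoxic: curve class -1.1 to -2.4, max response >50%, AC50 < 10 uM.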

Row | SMILES | Potency [1] | Potency [2] | Potency [3] | Potency [4]
1 | CC[C@@H](C(=O)O)[C@@H]1O[C@@H]([C@@H](C)[C@H](O)[C@H](C)C(=O)[C@H](CC)[C@H]2O[C@]3(C=C[C@@H](O)[C@]4(CC[C@@](C)([C@H]5CC[C@](O)(CC)[C@H](C)O5)O4)O3)[C@H](C)C[C@@H]2C)[C@@H](C)C[C@@H]1C | 3.55 µM (active) | 8.2 µM (active) | 2.31 µM (active) | –
2 | CCOc1ccc(N=Nc2ccc(N)cc2N)cc1 | inactive | inactive | – | –
3 | O=C(O)CN(CCN(CC(=O)O)CC(=O)O)CC(=O)O | inactive | inactive | – | –
4 | CC[N+](C)(C)Cc1ccccc1Br | inactive | inactive | – | –
5 | C#C[C@]1(O)CC[C@H]2[C@@H]3CCC4=CCCC[C@@H]4[C@H]3C(=C)C[C@@]21CC | inactive | inactive | – | –
6 | COc1cc(-c2ccc(-[n+]3nc(-c4ccccc4)nn3-c3ccc([N+](=O)[O-])cc3)c(OC)c2)ccc1-[n+]1nc(-c2ccccc2)nn1-c1ccc([N+](=O)[O-])cc1 | 31.6 µM (active) | 9.2 µM (active) | – | –
7 | CC1=C(/C=C/C(C)=C/C=C/C(C)=C/CO)C(C)(C)CCC1 | inactive | inactive | inactive | –
8 | Cc1cc(/C=C/c2ccc3cc(N(C)C)ccc3[n+]2C)c(C)n1-c1ccccc1 | 5.01 µM (active) | inactive | inactive | –
9 | COC(=O)CCC(=O)CN | inactive | inactive | – | –
10 | C#CCOc1ccc2c(C)cc(=O)oc2c1 | inactive | inactive | inactive | –
11 | O=C(Nc1cccc(C(F)(F)F)c1)c1cc(Br)cc(Br)c1O | 12.6 µM (active) | – | 1.3 µM (active) | –
12 | CCNC(=O)[C@@H]1CCCN1C(=O)[C@H](CCCN=C(N)N)NC(=O)[C@H](CC(C)C)NC(=O)[C@@H](Cc1c[nH]c2ccccc12)NC(=O)[C@H](Cc1ccc(O)cc1)NC(=O)[C@H](CO)NC(=O)[C@H](Cc1c[nH]c2ccccc12)NC(=O)[C@H](Cc1cnc[nH]1)NC(=O)[C@@H]1CCC(=O)N1 | 31.6 µM (active) | 18.3 µM (active) | 8.2 µM (active) | –
13 | CCCCCCCCCCCCCCCC(=O)OCC(COC(=O)CCCCCCCCCCCCCCC)OC(=O)CCCCCCCCCCCCCCC | inactive | inactive | – | –
14 | C#C[C@]1(O)CC[C@H]2[C@@H]3CCC4=C/C(=N/O)CC[C@@H]4[C@H]3CC[C@@]21CC | inactive | – | 5.8 µM (active) | –
15 | C[C@]12O[C@H](C[C@]1(O)CO)n1c3ccccc3c3c4c(c5c6ccccc6n2c5c31)CNC4=O | 11.2 µM (active) | 10.3 µM (active) | 4.61 µM (active) | –
16 | CC[C@H]1OC(=O)[C@H](C)[C@@H](O[C@H]2C[C@@](C)(OC)[C@@H](O)[C@H](C)O2)[C@H](C)[C@@H](O[C@@H]2O[C@H](C)C[C@H](N(C)C)[C@H]2O)[C@](C)(O)C[C@@H](C)/C(=N\OCOCCOC)[C@H](C)[C@@H](O)[C@]1(C)O | inactive | inactive | – | –
17 | Cc1ccccc1 | inactive | inactive | inactive | –
18 | CN1C(=O)CN2CCc3ccccc3C2c2cc(Cl)ccc21 (stereo unspecified) | inactive | inactive | – | –
19 | COc1cc([C@@H]2c3cc4c(cc3[C@@H](O[C@@H]3O[C@@H]5CO[C@@H](C)O[C@H]5[C@H](O)[C@H]3O)[C@H]3COC(=O)[C@H]23)OCO4)cc(OC)c1O | inactive | inactive | inactive | –
20 | Cc1cc(C(=O)NNCc2ccccc2)no1 | inactive | inactive | – | –
21 | COc1ccc(CCNC[C@H](O)c2ccc(O)cc2)cc1OC | inactive | inactive | – | –
22 | COC(F)(F)C(Cl)Cl | inactive | inactive | – | –
23 | CCN(CC)CCOc1ccc(-c2nc3cc(Cl)ccc3s2)cc1 | inactive | inactive | 18.4 µM (active) | –
24 | COc1ccc2c3c1O[C@H]1C[C@@H](O)C=C[C@@]31CCN(C)C2 | inactive | – | inactive | inactive
25 | C/C1=C2N=C(/C=C3N=C(/C(C)=C4\[N-][C@@](C)([C@@H]5N=C1[C@](C)(CCC(=O)NCC(C)OP(=O)(O)O[C@H]1[C@@H](O)[C@@H](n6cnc7cc(C)c(C)cc76)O[C@@H]1CO)[C@H]5CC(N)=O)[C@@](C)(CC(N)=O)[C@@H]4CCC(N)=O)[C@@](C)(CC(N)=O)[C@@H]\3CCC(N)=O)C(C)(C)[C@@H]/2CCC(N)=O.CC(=O)O.[Co] (stereo partly specified) | inactive | inactive | inactive | inactive
26 | O=C(Nc1ccc(Br)cc1)c1cc(Br)c(Br)s1 | inactive | inactive | – | –
27 | CC1(C)S[C@@H]2[C@H](NC(=O)C(N)c3ccccc3)C(=O)N2[C@H]1C(=O)OC1OC(=O)c2ccccc21 (stereo partly specified) | inactive | inactive | – | –
